Measured values as given in PubChem BioAssay (NCI).
Compounds without any hit were thinned out: in the full panel of roughly 79,000, 15% have a hit. Values without a mark were called inactive. Active and inactive are the calls of the source. No stated cut-off is given here; in the data, active means growth inhibition above about 70%; inactive means the rest.

How the values were obtained:
[1] = NCI Yeast Anticancer Drug Screen. Data for the rad52 strain (AID 147);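 further: 0% = growth of vehicle-treated control cultures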; conditions: S. cerevisiae rad52 mutant growth inhibition, stronger effect = higher value
In short: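 The repair-mutant yeast strain was incubated with compounds, then growth was read and inhibition derived relative to vehicle.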

[2] = NCI Yeast Anticancer Drug Screen. Data for the wt1 strain (AID 149);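 further: 0% = growth of vehicle-treated wt1 cultures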; conditions: S. cerevisiae wt1 strain (SPY 50644) growth inhibition, stronger effect = higher value
In short: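 Yeast wt1 strain exposed to compounds; growth inhibition measured relative to vehicle-treated controls.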

[3] = NCI Yeast Anticancer Drug Screen. Data for the rad50EPP+ strain (AID 151);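 further: 0% = growth of vehicle-treated control cultures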; conditions: S. cerevisiae rad50 mutant strain, stronger effect = higher value
In short: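 Vehicle-normalised growth inhibition; rad50EPP+ yeast strain, altered in DNA damage repair, compound-treated.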

[4] = NCI Yeast Anticancer Drug Screen. Data for the rad50 strain (AID 155);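 further: 0% = growth of vehicle-only cultures of the same strain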; conditions: S. cerevisiae rad50 strain growth inhibition, stronger effect = higher value
In short: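 Yeast carrying a defined DNA repair defect were exposed to test compounds, and growth was compared with vehicle-treated controls to give percent inhibition.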

[5] = NCI Yeast Anticancer Drug Screen. Data for the mec2-1 strain (AID 157); conditions: S. cerevisiae mec2-1 strain, stronger effect = higher value
In short: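 Mutant yeast (mec2-1) grown with compound; growth inhibition relative to vehicle control reported.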

[6] = NCI Yeast Anticancer Drug Screen. Data for the rad14 strain (AID 159);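 further: 0% = growth of vehicle-treated control cultures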; conditions: S. cerevisiae rad14 strain growth inhibition, stronger effect = higher value
In short: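 Yeast cells carrying a defined DNA-repair defect were exposed to compounds, and growth inhibition was calculated relative to vehicle-treated control cultures.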

[7] = NCI Yeast Anticancer Drug Screen. Data for the sgs1 mgt1 strain (AID 161);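 further: 0% = growth of cultures given vehicle only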; conditions: S. cerevisiae sgs1 mgt1 strain, stronger effect = higher value
In short: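 Percent growth inhibition was derived by comparing compound-exposed mutant yeast with vehicle-exposed cultures. The strain carries alterations in DNA damage repair.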

[8] = NCI Yeast Anticancer Drug Screen. Data for the CLN2oe strain (AID 163);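 further: 0% = growth of vehicle-only control cultures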; conditions: S. cerevisiae CLN2oe strain, stronger effect = higher value
In short: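 Compounds are applied to yeast harbouring a defined cell-cycle control change; reduced growth compared with vehicle-treated controls gives the value.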

[9] = NCI Yeast Anticancer Drug Screen. Data for the cln2 rad14 strain (AID 165);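 further: 0% = growth equal to vehicle treated cultures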; conditions: S. cerevisiae cln2 rad14 strain, stronger effect = higher value
In short: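 Readout is yeast growth inhibition versus vehicle-treated controls, using a strain with cln2 and rad14 alterations exposed to compound.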

[10] = NCI Yeast Anticancer Drug Screen. Data for the bub3 strain (AID 167); conditions: S. cerevisiae bub3 mutant strain, stronger effect = higher value
In short: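 Compounds were applied to a genetically altered yeast strain carrying a cell-cycle control defect. Growth inhibition was scored against vehicle-treated controls.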

[11] = NCI Yeast Anticancer Drug Screen. Data for the wt2 strain (AID 169);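 further: 0% = growth of vehicle-treated yeast cultures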; conditions: S. cerevisiae wt2 strain growth inhibition, stronger effect = higher value
In short: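 Against vehicle-treated controls, the growth of yeast exposed to each compound was compared, and the inhibition was recorded.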

[12] = NCI Yeast Anticancer Drug Screen. Data for the mlh1 strain (AID 171);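 further: 0% = growth of vehicle-treated control cultures of the same strain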; conditions: S. cerevisiae mlh1 strain growth inhibition, stronger effect = higher value
In short: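 Measured: yeast growth. Reference: vehicle-treated controls. Organism: strain with a defined alteration affecting DNA damage repair or cell cycle control, treated with compound.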

[13] = NCI Yeast Anticancer Drug Screen. Data for the sgs1 strain (AID 173);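 further: 0% = growth of vehicle-only control cultures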; conditions: S. cerevisiae sgs1 mutant, stronger effect = higher value
In short: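 Each compound was added to cultures of the altered yeast strain. Growth was recorded, and inhibition was derived by comparison with vehicle controls.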

[14] = NCI Yeast Anticancer Drug Screen. Data for the mlh1 rad18 strain (AID 175); conditions: S. cerevisiae mlh1 rad18 strain growth inhibition, stronger effect = higher value
In short: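 Genetically defined yeast (DNA repair-deficient) exposed to compounds; growth inhibition determined relative to vehicle.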

[15] = NCI Yeast Anticancer Drug Screen. Data for the mgt1 strain (AID 153); conditions: S. cerevisiae mgt1 mutant growth inhibition, stronger effect = higher value
In short: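 Vehicle-normalized growth inhibition is determined in mgt1 yeast, a strain selected for a defined alteration in DNA repair or cell cycle control.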

[16] = at 5.0 µM (retest, dose inferred, filed as 0.5)
[17] = at 50.0 µM (retest, dose inferred, filed as 5.0)

With `CCC1(O)C(=O)OCc2c1cc1n(c2=O)Cc2cc3ccccc3nc2-1` (stereo not drawn) the growth inhibition ([1]; at 1.2 µM) was 73% (active), the growth inhibition ([1]; at 3.7 µM) was 92% (active) and the growth inhibition ([1]; at 11.0 µM) was 95% (active). For the same compound, the growth inhibition ([1]; at 33.0 µM) was 94% (active), the growth inhibition ([1]; at 100.0 µM) was 95% (active) and the growth inhibition ([2]; at 1.2 µM) was -3%. For the same compound, the growth inhibition ([2]; at 3.7 µM) was 28%, the growth inhibition ([2]; at 11.0 µM) was 15% and the growth inhibition ([2]; at 33.0 µM) was 5%. The growth inhibition ([2]; at 100.0 µM) was 13%, the growth inhibition ([3]; at 1.2 µM) was 29% and the growth inhibition ([3]; at 3.7 µM) was 54%. For the same compound, the growth inhibition ([3]; at 11.0 µM) was 70% (active), the growth inhibition ([3]; at 33.0 µM) was 75% (active) and the growth inhibition ([3]; at 100.0 µM) was 86% (active). For the same compound, the growth inhibition ([4]; at 1.2 µM) was 74% (active), the growth inhibition ([4]; at 3.7 µM) was 91% (active) and the growth inhibition [4, 16] was 94% (active). For the same compound, the growth inhibition ([4]; at 11.0 µM) was 95% (active), the growth inhibition ([4]; at 33.0 µM) was 94% (active) and the growth inhibition [4, 17] was 96% (active). The growth inhibition ([4]; at 50.0 µM) was 86.2% (active), the growth inhibition ([4]; at 100.0 µM) was 94% (active) and the growth inhibition ([5]; at 1.2 µM) was -9%. It also gave a growth inhibition ([5]; at 3.7 µM) of -2%, a growth inhibition [5, 16] of 21% and a growth inhibition ([5]; at 11.0 µM) of 23%. The growth inhibition ([5]; at 33.0 µM) was 36%, the growth inhibition [5, 17] was 89% (active) and the growth inhibition ([5]; at 50.0 µM) was 77.2% (active). For the same compound, the growth inhibition ([5]; at 100.0 µM) was 82% (active), the growth inhibition ([6]; at 1.2 µM) was -4% and the growth inhibition ([6]; at 3.7 µM) was 7%. It also gave a growth inhibition ([6]; at 11.0 µM) of 5%, a growth inhibition ([6]; at 33.0 µM) of 12% and a growth inhibition ([6]; at 100.0 µM) of 24%. It also gave a growth inhibition [7, 16] of 23%, a growth inhibition [7, 17] of 56% and a growth inhibition ([7]; at 50.0 µM) of 47.5%. The growth inhibition ([8]; at 1.2 µM) was 12%, the growth inhibition ([8]; at 3.7 µM) was 26% and the growth inhibition ([8]; at 11.0 µM) was 33%. The growth inhibition ([8]; at 33.0 µM) was 18%, the growth inhibition ([8]; at 100.0 µM) was 41% and the growth inhibition [9, 16] was 6%. The growth inhibition [9, 17] was 27%, the growth inhibition ([9]; at 50.0 µM) was 19.3% and the growth inhibition ([10]; at 1.2 µM) was -14%. It also gave a growth inhibition ([10]; at 3.7 µM) of 9%, a growth inhibition [10, 16] of 12% and a growth inhibition ([10]; at 11.0 µM) of -3%. It also gave a growth inhibition ([10]; at 33.0 µM) of 1%, a growth inhibition [10, 17] of 27% and a growth inhibition ([10]; at 50.0 µM) of -24.9%. It also gave a growth inhibition ([10]; at 100.0 µM) of 10%, a growth inhibition ([11]; at 1.2 µM) of 6% and a growth inhibition ([11]; at 3.7 µM) of 4%. It also gave a growth inhibition ([11]; at 11.0 µM) of -1%, a growth inhibition ([11]; at 33.0 µM) of 1% and a growth inhibition ([11]; at 100.0 µM) of 10%. The growth inhibition ([12]; at 1.2 µM) was -5%, the growth inhibition ([12]; at 3.7 µM) was 13% and the growth inhibition ([12]; at 11.0 µM) was 15%. For the same compound, the growth inhibition ([12]; at 33.0 µM) was 2%, the growth inhibition ([12]; at 100.0 µM) was 15% and the growth inhibition ([13]; at 1.2 µM) was 1%. For the same compound, the growth inhibition ([13]; at 3.7 µM) was 15%, the growth inhibition ([13]; at 11.0 µM) was 23% and the growth inhibition ([13]; at 33.0 µM) was 35%. The growth inhibition ([13]; at 100.0 µM) was 48%, the growth inhibition [14, 16] was 36% and the growth inhibition [14, 17] was 70% (active). The growth inhibition ([14]; at 50.0 µM) was -27.3%.
In the case of `NCCc1ccc(OCc2ccccc2)c(OCc2ccccc2)c1`, the growth inhibition ([1]; at 1.2 µM) is reported as -8%, the growth inhibition ([1]; at 3.7 µM) is reported as -5% and the growth inhibition ([1]; at 11.0 µM) is reported as -6%. The growth inhibition ([1]; at 33.0 µM) was 72% (active), the growth inhibition ([1]; at 100.0 µM) was 92% (active) and the growth inhibition ([2]; at 1.2 µM) was 0%. For the same compound, the growth inhibition ([2]; at 3.7 µM) was -6%, the growth inhibition ([2]; at 11.0 µM) was -28% and the growth inhibition ([2]; at 33.0 µM) was 74% (active). For the same compound, the growth inhibition ([2]; at 100.0 µM) was 97% (active), the growth inhibition ([3]; at 1.2 µM) was -15% and the growth inhibition ([3]; at 3.7 µM) was -9%. For the same compound, the growth inhibition ([3]; at 11.0 µM) was -19%, the growth inhibition ([3]; at 33.0 µM) was 11% and the growth inhibition ([3]; at 100.0 µM) was 83% (active). For the same compound, the growth inhibition ([15]; at 1.2 µM) was 2%, the growth inhibition ([15]; at 3.7 µM) was 13% and the growth inhibition ([15]; at 11.0 µM) was 56%. For the same compound, the growth inhibition ([15]; at 33.0 µM) was 97% (active), the growth inhibition ([15]; at 100.0 µM) was 98% (active) and the growth inhibition ([4]; at 1.2 µM) was 16%. For the same compound, the growth inhibition ([4]; at 3.7 µM) was 17%, the growth inhibition [4, 16] was 43% and the growth inhibition ([4]; at 11.0 µM) was 35%. The growth inhibition ([4]; at 33.0 µM) was 90% (active), the growth inhibition [4, 17] was 90% (active) and the growth inhibition ([4]; at 50.0 µM) was 91.7% (active). For the same compound, the growth inhibition ([4]; at 100.0 µM) was 96% (active), the growth inhibition ([5]; at 1.2 µM) was 0% and the growth inhibition ([5]; at 3.7 µM) was 3%.
